Screening results deposited in PubChem by National Center for Advancing Translational Sciences (NCATS).
FBPA Giardia inh – Giardia lamblia aldolase inhibition; A8B2U2; purified Giardia FBPA; Potency, µM (titrated, usually from 59.6 µM), without a hit: top-dose activity, negative = inhibition, hits mostly inhibitors; hit rate 0.71% among 290,000; also: potency is read from the fitted curve at half-maximal effect; nearly all actives have a fitted effect of over 55% in size
Target sequence (A8B2U2 whole entry, looked up): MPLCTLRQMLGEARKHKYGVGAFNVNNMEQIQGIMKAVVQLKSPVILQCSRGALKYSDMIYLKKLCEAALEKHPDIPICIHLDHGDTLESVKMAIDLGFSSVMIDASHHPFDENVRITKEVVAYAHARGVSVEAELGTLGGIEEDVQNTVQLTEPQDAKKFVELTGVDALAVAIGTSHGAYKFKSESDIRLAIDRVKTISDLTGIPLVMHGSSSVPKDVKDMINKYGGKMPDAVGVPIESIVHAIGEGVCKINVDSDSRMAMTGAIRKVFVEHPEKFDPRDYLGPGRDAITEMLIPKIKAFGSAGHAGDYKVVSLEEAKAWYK
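40 nM FBPA preincubated 10 min at RT with compound (up to 57.5 uM final), then substrate plus GAPDH/TPI/NAD/arsenate coupling and diaphorase/resazurin added. Fluorescence read after 20 min at RT, 525/598 nm.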
HCMV antiviral – human cytomegalovirus inhibition; HFF cells, HCMV-luciferase reporter, 72 h; active compounds read low; activity change, negative = inhibition, % at 57.5 µM; hit rate 4.5% among 410,000; in the data active = activity change below about -60%; inconclusive = no clear call, values can overlap the other calls; inactive = above about -39%
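HFF cells seeded 16 h at 37C, treated with compounds, infected with luciferase-reporter HCMV at MOI 1 PFU/cell; luciferase read at 72 h post infection, normalized to buffer-only and Salinomycin controls.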
RE007 growth inh – less growth of the S. pombe RE007 Vpr strain. S. pombe RE007 Vpr strain, BacTiter-Glo ATP luminescence, 24 h. Potency, µM (titrated, usually from 92.2 µM), without a hit: at the highest dose activity change, negative = less growth, actives largely listed as inhibitors. hit rate 0.21% among 360,000; active = well fitted falling curve with a large enough effect; inconclusive = small, poorly fitted or top-dose-only effect; inactive = no such curve, though single readings can be large or run the other way; also: potency is read from the fitted curve at half-maximal effect; nearly all actives have a fitted effect of over 50% in size
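Fission yeast RE007 carrying one integrated HIV-1 vpr copy, seeded at OD 0.01 in PMG+AL medium with 23 nL pinned compound. Grown 24 h at 30 degrees; viability read by BacTiter-Glo luminescence after 5 min.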
Sm TGR block – blocks Schistosoma mansoni thioredoxin glutathione reductase; purified TGR, DTNB reduction, TNB absorbance 405 nm; Q962Y6; hit rate 3% among 360,000; Potency, µM (series often up to 114 µM), for inactives: at the highest dose activity change, negative = inhibition, actives largely listed as inhibitors; also: potency is read from the fitted curve at half-maximal effect; nearly all actives have a fitted effect of over 60% in size
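Kinetic colorimetric format: TGR-catalysed, NADPH-driven DTNB reduction monitored via TNB absorbance. Enzyme dispensed at 20 nM; compound exposure 15 min at room temperature before reaction start.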
FMDV antiviral – foot and mouth disease virus antiviral activity. FMDV antiviral cell-based qHTS. Potency, µM (titrated, usually from 57.9 µM), for inactives: at the top dose activity change, negative = inhibition, hits mostly inhibitors. hit rate 1.2% among 410,000. AID 1159524; calls by dose curve; tested in HEK293T cells; also: read-out not given here; potency is read from the fitted curve at half-maximal effect; nearly all actives have a fitted effect of over 45% in size
Tb PYK inh – blocks Trypanosoma brucei pyruvate kinase; Q57TT1; TbPYK enzyme, Kinase-Glo Plus ATP luminescence, 45 min; Potency, µM (doses to about 76.8 µM), for inactives: at the highest dose activity, negative = inhibition, usual class: inhibitors; hit rate 0.12% among 410,000; AID 624173; also: potency is read from the fitted curve at half-maximal effect; nearly all actives have a fitted effect of over 50% in size
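ADP (130 uM final) triggers the TbPYK reaction after compound addition; incubation is 45 min at room temperature. Kinase-Glo Plus is then added and luminescence imaged. Normalized data are fitted to concentration-effect curves.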
* hit, by the source's call; ? = inconclusive; . = not tested or not shown; ! = not confirmed by another sample; [ ] = another dose, or the depositor's remark. This is a sample that favours compounds with a hit; in the whole collection about 7.7% have one here. Unless noted, calls follow the shape of the dose curve; as a rule, active = well fitted curve in the direction sought with a large enough effect; inconclusive = small, poorly fitted or top-dose-only effect, or another doubt; inactive = no such curve, though single readings can be large; an effect the other way counts as inactive or inconclusive. % is scaled to controls: 0 for no effect and ±100 for the full control effect.

SMILES	FBPA Giardia inh	HCMV antiviral	RE007 growth inh	Sm TGR block	FMDV antiviral	Tb PYK inh
CCOC(=O)c1ccc(NC(=O)c2ccc3c(c2)C(=O)N(CC2CCCO2)C3=O)cc1 (stereo unspecified)	.	-16	-11%	4%	28µM*	3%
COc1ccc(CNC(=O)c2cccc3c(-c4ccc(F)c(F)c4)coc23)cc1OC	.	.	-9%	.	-26%	5%
CC(=O)COc1nc2c(c(-c3ccco3)c1C#N)CCc1ccccc1-2	?	.	4%	45µM*	-27%	1%
O=c1c(-c2cc(F)cc(F)c2)nc2cnc(N3CCOCC3)nc2n1C1CC1	3%	.	.	.	-9%	4%
CN(C(=O)COC(=O)c1cccc(S(=O)(=O)N(C)c2ccccc2)c1)C1CCCCC1	.	-12	0%	2%	?	1%
COc1ccccc1C(=O)N[C@@H]1c2ccccc2C2(CCN(Cc3cnn(C)c3C)CC2)[C@H]1O	.	.	.	.	4%	.
O=C(/C=C/c1ccccc1[N+](=O)[O-])c1ccccc1Br	0%	19	28µM*	-20%	?	5%
Cc1ccc(C)c(/C(O)=C2/C(=O)C(=O)N(CCN3CCOCC3)C2c2ccc(C)o2)c1 (stereo unspecified)	-20%	4	-12%	?	42%	-6%
CN(C)S(=O)(=O)n1cc(/C=C(\NC(=O)c2ccccc2Cl)C(=O)NCCCn2ccnc2)c2ccccc21	22%	-105*!	-10%	-6%	23%	0%
O=C(CSc1ccc(F)cc1)N1CCOCC1	7%	-88*	-10%	4%	-10%	1%
Cc1cc(C)c(S(=O)(=O)Nc2ccc3c(c2)CCC3)c(C)c1	-18%	-85*	-19%	9%	80%	1%
Cc1ccc2nc(-c3ccccc3C)c(CN(CC3CCCO3)C(=O)c3cccs3)cc2c1 (stereo unspecified)	.	.	.	.	-5%	.
COc1ccc(CCCc2nnc(SCC(=O)N/N=C\c3ccc(O)c(OC)c3)o2)cc1C	-1%	27	-26%	7%	22µM*	-6%
CCOc1ccccc1CN1CCCC(c2nc(C)ncc2-c2ccc(F)cc2)C1 (stereo unspecified)	.	.	.	.	-10%	.
O=c1c2sc3ccccc3c2n(Cc2cccc(C(F)(F)F)c2)c(=O)n1Cc1ccc(F)cc1	.	-22	.	4%	0%	6%
COc1ccc(-n2c(Cn3nc(C(F)(F)F)cc3C)n[nH]c2=S)cc1	-20%	18	6%	0%	-4%	3.2µM*
CN(c1ccccc1)c1ccc(/C=C(\C#N)c2nnc3n2CCCCC3)cc1[N+](=O)[O-]	-14%	-78*	0%	-13%	-8%	0%
CC(C)(C)OC(=O)NCC1CCN(S(=O)(=O)Cc2ccccc2)CC1	5%	23	14%	0%	?	-5%
NCCCC(C(=O)O)N(C(=O)OCc1ccccc1)C(=O)OCc1ccccc1 (stereo unspecified)	.	-8	.	.	.	.
COc1cccc(CN(C)C(=O)c2cccc(S(=O)(=O)N3CCN(Cc4ccccc4)CC3)c2)c1OC	.	-74*	1%	4%	?	-24%
Cc1nn(-c2cccc([N+](=O)[O-])c2)c(N)c1-c1ccccc1	-6%	-61*	-5%	-1%	20%	-3%
COc1ccc2c(c1)CC/C(=C\Nc1ccc3c(c1)OCO3)C2=O	7.9µM*	-8	0%	6.3µM*	.	-18%
CCCCN(CC)C(=O)CSc1c2c(nc3ccc(Cl)cc13)CCCC2	.	-38	.	-11%	?	1%
CCCN(C(=O)Cn1nc(Cc2cccnc2)c2ccccc2c1=O)c1ccc(C(C)C)cc1	.	-63*	.	-11%	-16%	5%
COc1ccc(-c2ccc(/C=C3/C(=N)N4C(C)=CSC4=NC3=O)o2)c([N+](=O)[O-])c1	-29%	9	42%	0%	40µM*	8%
SMILES	FBPA Giardia inh	HCMV antiviral	RE007 growth inh	Sm TGR block	FMDV antiviral	Tb PYK inh
Cc1cc(S(=O)(=O)c2ccc(Cl)cc2)nc(S(=O)(=O)c2ccc(Cl)cc2)c1C#N	.	-98*	20%	.	28µM*	-22%
COc1ccc(Cl)c(Cn2c(NCc3ccco3)nc3c2c(=O)n(C)c(=O)n3C)c1	?	-6	12%	50µM*	?	-1%
CCC(Sc1nc2ccsc2c(=O)n1Cc1ccc(C(=O)O)cc1)C(=O)Nc1cc(Cl)ccc1C (stereo unspecified)	.	-95*	-11%	.	-6%	3%
COc1ccc(-c2csc(NC(=O)c3ccc(N4C(=O)CCC4=O)cc3)n2)cc1	0%	-67*	3%	7%	?	-2%
Cc1ccc(Cn2nnc3c(=O)n(CC(=O)N4CCN(c5ccccc5)CC4)cnc32)cc1	3%	-65*	1%	2%	.	2%
O=C(CC1N=C2c3ccccc3N=C(SCc3cccc(F)c3)N2C1=O)NCc1ccc2c(c1)OCO2 (stereo unspecified)	.	19	.	-3%	58%	-2%
COc1cccc(/C=N/Nc2ncnc(N)c2[N+](=O)[O-])c1OC	-6%	.	2%	-11%	-40%	-2%
CC1=C(C(=O)N2CCOCC2)C(c2ccsc2)C2=C(CCCC2=O)N1 (stereo unspecified)	?	-2	3%	45µM*	2%	-8%
O=C(Nc1cccc(C(=O)O)c1)/C(=C\c1ccco1)NC(=O)c1ccccc1	-13%	1	1%	?	6%	-20%
O=C(NCCCN1CCOCC1)c1cnn(-c2ncc3c(n2)-c2ccccc2CC3)c1C1CC1	.	.	.	.	-6%	.
CCOc1ccc(-c2nnc(SCC(=O)NCc3ccc(Cl)cc3)o2)cc1	.	10	.	14µM*	11%	-4%
CSc1ccccc1C(=O)NC(C)c1ccc(-n2ccnc2)cc1 (stereo unspecified)	.	-12	-3%	5.6µM*	-23%	1%
FC(F)(F)c1ccccc1-c1ccc2ncnc(NCCN3CCOCC3)c2c1	12%	.	.	.	-12%	.
CN(C)c1ccc2c(-c3ccccc3)c3ccc(=[N+](C)C)cc-3oc2c1	28%	.	.	.	.	.
Cn1c(-c2ccccc2)cc2c3no[n+]([O-])c3ccc21	1%	-102*	-11%	9%	5%	-1%
COc1ccc(S(N)(=O)=O)cc1C(=O)OCC(=O)N1c2ccccc2NC(=O)C1(C)C	.	-13	-5%	.	1%	-8%
O=C1CC(c2ccco2)=Nc2ccccc2N1	-6%	-16	8%	45µM*	.	-19%
